The OligoGym collection

Target: MAPKAPK5
Test: pooled miR-30 sensor sort-seq; sequence = guide strand
Conditions: shRNA
Further: reference of the scale not given here.

Sequence | sensor-assay potency score (higher = more potent)
TTAGTCGATCTACTTTATCTGT | -0.383
TAACTGGACCACTAATTCCAGC | -1.31
TATGATGCCAGATTTCTCCTTC | 0.745
ATAATCTGAACTATGTTTGGGT | 0.519
TAGTCGATCTACTTTATCTGTG | -0.684
TATTCTTCTAAAATGGAAGTTT | -0.731
TTTACACAGACTCTAACTGGAC | -0.371
TCTGACTCCACTCTTCCTCTGG | 0.0951
TTTCTTCGCATATCCTTTGGGA | -0.249
TTGCTCTTCTATCACCTGCTTC | -0.717
TATCTGTGAATCCACGACCATT | -1.59
TTCAATAATCTGAACTATGTTT | -0.32

Target: MARCH9
Test: as above
Conditions: shRNA

Sequence | sensor-assay potency score (higher = more potent)
TAGCAGAGCTCACAGCTCCAGG | -0.864
TTGAAGATGCGGTAGACAGAGG | -1.26
TGCATCTCCTCCTATGTCCTTG | -0.947
TGAAAGAGCAGATCCTGTCGTT | 0.563
ATTTAGGACCTTCCACTGCTGG | -1.22
TATGGCAGCAATCTGGACCTTC | -0.025
ATACATGCCGTAGCAGATCTGA | -0.925
TGCAAGATTGTATAACCGCAGC | -1.34
TACTTGAAGTAGCAGAGCTCAC | -1.11
